Data on 24 compounds can be found in PubChem BioAssay (Tox21).

Each structure is given as a SMILES string. Results filed as inconclusive are left out. Where a call stands in place of a potency, no number is given. Activity calls are given as the source filed them. Calls come from the whole dose curve; as a rule, active = well fitted activation curve with a large enough effect in the signal ratio in the repeat runs (not every such curve was filed as active); inconclusive = weak or mixed curves, or effect the other way; inactive = no such curve, though single readings can be large or run the other way; the % refers to the signal ratio. Non-standard residues stand in square brackets, D forms with d. Residues, ends and D or L forms follow the SMILES beside them. pGlu = O=C1CC[C@@H](C(=O)O)N1; Thz = O=C(O)[C@@H]1CSCN1
Potency is the fitted concentration of half-maximal effect.

In the assay the target is Peroxisome proliferator-activated receptor gamma (Homo sapiens) (UniProt P37231). Description: qHTS assay to identify small molecule agonists of the peroxisome proliferator-activated receptor gamma (PPARg) signaling pathway (AID 743094). The conditions noted are these: HEK293H PPARg-UAS-bla, beta-lactamase FRET ratio, 17 h; series mostly up to 57 µM. In a few lines: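 Quantitative HTS agonist mode: stable HEK293H line with UAS-beta-lactamase reporter under PPARg control, 17 h compound exposure at 37C, fluorescence after 1 h FRET substrate loading at room temperature.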
Peroxisome proliferator-activated receptor gamma (Homo sapiens), sequence (P37231 whole entry, looked up): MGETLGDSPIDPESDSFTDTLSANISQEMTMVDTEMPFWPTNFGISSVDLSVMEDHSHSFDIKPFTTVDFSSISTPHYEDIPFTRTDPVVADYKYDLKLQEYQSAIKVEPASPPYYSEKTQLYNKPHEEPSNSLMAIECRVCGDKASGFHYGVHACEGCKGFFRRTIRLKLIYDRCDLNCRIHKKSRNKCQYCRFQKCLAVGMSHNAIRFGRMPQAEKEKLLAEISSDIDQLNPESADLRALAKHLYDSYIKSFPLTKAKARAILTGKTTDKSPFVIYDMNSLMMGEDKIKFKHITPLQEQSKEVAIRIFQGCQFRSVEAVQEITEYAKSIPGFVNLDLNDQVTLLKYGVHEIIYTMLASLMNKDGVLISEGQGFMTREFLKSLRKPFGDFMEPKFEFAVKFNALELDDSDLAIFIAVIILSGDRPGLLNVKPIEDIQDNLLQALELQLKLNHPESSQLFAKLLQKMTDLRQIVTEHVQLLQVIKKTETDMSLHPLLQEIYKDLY
For orientation: In qHTS, concentration-response curves come from the screen itself.
For the compound `O=C1CC[C@@H](C(=O)N2CSC[C@H]2C(=O)O)N1` ([pGlu]-[Thz]-OH), the Potency entry was “inactive”. Next, `CCN(CC)CCCC(C)Nc1cc(/C=C/c2ccccc2Cl)nc2cc(Cl)ccc12` (centres undefined): “inactive”; `CO[C@H]1O[C@@H]2O[C@@]3(C)CC[C@H]4[C@H](C)CC[C@@H]([C@H]1C)[C@@]24OO3`: “inactive”; `CN1c2cc(O)c(N=NC(N)=O)cc2CC1S(=O)(=O)O` (centres undefined): “inactive”.

`Cn1c(O)c(N=NC(N)=S)c2ccccc21`: the Potency is 21.3 µM (active). As to `Nc1ncnc2c1ncn2CCOCP(=O)(O)O`, the Potency result is “inactive”. The result for `CC(CCc1ccc(O)cc1)NCC(O)c1ccc(O)cc1` (centres undefined) reads “inactive”; that for `C[C@H](CCCC(C)(C)O)[C@H]1CC[C@H]2[C@@H]3CC=C4C[C@@H](O)CC[C@]4(C)[C@H]3CC[C@]12C`, “inactive”; that for `CO[C@H]1C[C@@H]2CC[C@@H](C)[C@@](O)(O2)C(=O)C(=O)N2CCCC[C@H]2C(=O)O[C@H]([C@H](C)C[C@@H]2CC[C@@H](OC(=O)C(C)(CO)CO)[C@H](OC)C2)CC(=O)[C@H](C)/C=C(\C)[C@@H](O)[C@@H](OC)C(=O)[C@H](C)C[C@H](C)/C=C/C=C/C=C/1C`, “inactive”. Next, `O=C1NCCN1c1ncc([N+](=O)[O-])s1`: “inactive”; `CN[C@@H]1[C@H](O[C@H]2[C@H](O[C@H]3[C@H](O)[C@@H](O)[C@H](N=C(N)N)[C@@H](O)[C@@H]3N=C(N)N)O[C@@H](C)[C@]2(O)CO)O[C@@H](CO)[C@H](O)[C@H]1O`: “inactive”. The result for `NCCCC[C@H](N)C(=O)O` reads “inactive”; that for `COc1cc2c(cc1OC)CC(=O)N(CCCN(C)C[C@H]1Cc3cc(OC)c(OC)cc31)CC2`, “inactive”; that for `NC(=O)c1ccc[n+]([C@@H]2O[C@H](COP(=O)([O-])OP(=O)(O)OC[C@H]3O[C@@H](n4cnc5c(N)ncnc54)[C@H](O)[C@@H]3O)[C@@H](O)[C@H]2O)c1`, “inactive”.

Consider `C#C[C@]1(O)CC[C@H]2[C@@H]3CCC4=CC(=O)CC[C@@H]4[C@H]3C(=C)C[C@@]21CC`, for which the Potency result is “inactive”. The result for `CN1CCN(C(c2ccccc2)c2ccc(Cl)cc2)CC1` (centres undefined) reads “inactive”.

In the case of `CC(C)(C)C(=O)OCOC(=O)[C@@H]1N2C(=O)[C@@H](N=CN3CCCCCC3)[C@H]2SC1(C)C`, the Potency result is “inactive”. Next, `CCCOc1ccc2nc(NC(=O)OC)sc2c1`: “inactive”; `O=C1CCC(=O)N1CO`: “inactive”; `C=Cc1c(C)c2cc3nc(cc4[nH]c(cc5nc(cc1[nH]2)C(C)=C5CCC(=O)OC)c(CCC(=O)O)c4C)[C@@]1(C)C3=CC=C(C(=O)OC)[C@H]1C(=O)OC`: “inactive”. The result for `Cc1ccc(S(=O)(=O)NC(=O)N[C@@H](C)Cc2ccccc2)cc1` reads “inactive”. The result for `CC(C)N=c1cc2n(-c3ccc(Cl)cc3)c3ccccc3nc-2cc1Nc1ccc(Cl)cc1` reads “inactive”; that for `C#C[C@]1(O)CC[C@H]2[C@@H]3CCC4=CCCC[C@@H]4[C@H]3C(=C)C[C@@]21CC`, “inactive”; that for `CC1=C(/C=C/C(C)=C/C=C/C(C)=C/C(=O)Oc2c(C)c(C)c3c(c2C)CC[C@@](C)(CCC[C@H](C)CCC[C@H](C)CCCC(C)C)O3)C(C)(C)CCC1`, “inactive”.
